# Assay results: PubChem BioAssay AID624483 (NMMLSC, 2012)
# The whole screen tested about 360,000 compounds, of which about 11,000 (3.1%) were called active. Roughly 2% stayed inconclusive and do not appear here. The full list was thinned out, with actives kept by preference. A number with no mark means an inactive call. No stated cut-off is given here; in the data, active means fluorescence intensity above about 16000; inconclusive means no clear call, values can overlap the other calls; inactive means below that.
# Experiment: counter-screen for toxin protease inhibitors: compound fluorescence, primary screen, artefact control for toxin protease inhibitor project, biochemical, multiplex microsphere, HTS (AID 624483)
# Details: compound autofluorescence counterscreen, microsphere flow cytometry; active compounds read high
row,SMILES,fluorescence intensity
1,Fc1ccc(N2N=C(c3cccs3)CC2c2ccco2)c(F)c1 (configuration not stated),20900 (active)
2,Cc1ccc(NC(=O)C(C)Sc2nnc(C3CC3)n2C2CC2)cc1S(=O)(=O)N1CCOCC1 (configuration not stated),3820
3,COc1ccc(CC(N)c2csc(NC(=O)NC(c3ccccc3)c3ccccc3)n2)cc1 (configuration not stated),3610
4,O=C1c2ccccc2C(=O)N1CCCCCCN1C(=O)c2ccccc2C1=O,3880
5,Cc1ccc(S(=O)(=O)N(CC(=O)N2CCc3ccccc3C2)c2cccc(Cl)c2)cc1,2460
6,O=C(/C(=N\O)n1cncn1)c1ccc(Br)cc1Br,21600 (active)
7,CC(C)(C)CC(=O)Nc1nc(C(N)Cc2ccc(C(F)(F)F)cc2)cs1 (configuration not stated),2950
8,CC1(C(=O)NS(=O)(=O)c2ccc(C#N)cc2)CCN1C(=O)CC1CCCC1 (configuration not stated),3000
9,Cc1nnc(SCc2ccc(C(=O)c3ccc(Cl)cc3)o2)n1-c1ccccc1,6940
10,Cn1c(SCC(=O)C(C)(C)C)nnc1-c1ccccn1,9760
11,CN1CCCN(S(=O)(=O)c2ccc3c(c2)OCCO3)CC1,22400 (active)
12,Cc1cccc(C(=O)OCC(=O)Nc2sccc2C(N)=O)c1C,3570
13,CC1(C)OC(=O)C2=C(C[C@@H](C3CCCC3)O[C@@H]2c2ccc(Cl)cc2)O1,6120
14,Cc1ccccc1CN1C(=O)c2ccccc2Sc2ccc(C(=O)NCCCN3CCOCC3)cc21,4180
15,Oc1ccc(Cl)cc1/C=N/c1nc2ccccc2[nH]1,22500 (active)
16,CCOc1ccc(OCc2cccc(C(=O)N(CC)CC)c2)cc1,2210
17,Cc1cccc2cc(CN(Cc3nnnn3Cc3ccccc3)C3CCCC3)c(=O)[nH]c12,7870
18,CN1C(=O)[C@H]2[C@@H](/C=C/c3ccccc3)N3C(=O)CN(Cc4ccc(-c5ccccc5)cc4)C(=O)[C@@]3(C)[C@H]2C1=O,3800
19,CCOC(=O)C1C(=O)C=C(c2ccc(OC)cc2)CC1c1ccco1 (configuration not stated),2300
20,O=C(NCc1cccnc1)C12CC3CC(CC(C3)C1)C2,3100
21,CCC(=O)N(CCc1ccccc1)Cc1cc2cc(C)ccc2[nH]c1=O,3090

row,SMILES,fluorescence intensity
1,O=C(Nc1cccc(NC(=O)c2ccco2)c1)c1cnccn1,23700 (active)
2,CCC1(C)Cc2c(sc3[nH]c(=S)n(Cc4ccccc4)c(=O)c23)CO1 (configuration not stated),2880
3,COC(=O)C1=C(C)N(C)C(=S)NC1c1cc(OC)ccc1OC (configuration not stated),4360
4,Cc1cc(C)nc(NNC2=CC(=O)CC(C)(C)C2)n1,2520
5,CCc1ccc(NC(=O)CSc2nc3ccccc3c(=O)n2CCN2CCOCC2)cc1,23500 (active)
6,CCOC(=O)c1c(C)[nH]c(C(=O)OCC(=O)N2CCCC2=O)c1C,6230
7,COC(=O)c1ccc(NC(=O)CSc2nnc(C3CC3)n2C)cc1,5470
8,O=C(CN1C(=O)NC2(CCCCCC2)C1=O)Nc1ccc([N+](=O)[O-])cc1,3160
9,O=C(c1ccccc1)c1cc(-c2ccccn2)c(N2CCOCC2)s1,25300 (active)
10,COC(=O)[C@@]1(Sc2ccc(C)cc2)CC(=O)N(c2cccc(SC)c2)[C@@H]1c1ccccc1,4090
11,COc1ccccc1NC(=O)CC(NCCN(C)C)C(=O)O (configuration not stated),15400
12,Cn1c(=O)c2c(nc(SCCNS(=O)(=O)c3ccccc3)n2C)n(C)c1=O,10500
13,Cc1ccc(SCC2=NNC(=O)C2)cc1,22700 (active)
14,OC(c1ccccc1)c1nc(/C=C/c2ccc(C(F)(F)F)cc2)cs1 (configuration not stated),2820
15,COc1ccc(C(=O)N2CCCCC2c2cc(C(=O)Nc3ccc(F)c(Cl)c3)no2)cc1 (configuration not stated),3750
16,Cc1cc2oc(=O)cc(CN(C)Cc3ccccc3)c2cc1Cl,6000
17,Fc1cnc(N2CCOCC2)nc1NCc1ccccc1,19200 (active)
18,O=C(C[n+]1ccc2c(c1)nnn2-c1ccccc1)c1ccc(Cl)cc1,5380
19,CC(C)NC(=O)NNc1c(Cl)cncc1Cl,3840
20,Cc1ccc(CNC(=O)c2ccccc2CCc2ccccc2)cc1,13000
21,CCOC(=O)Nc1ccc2c(c1)N(C(=O)CN1CCN3CCCC3C1)c1ccccc1CC2 (configuration not stated),18500 (active)

row,SMILES,fluorescence intensity
1,Cc1ccc(CNC(=O)C2CCN(S(=O)(=O)c3ccc4nc5c(c(C(=O)O)c4c3)CC(C)CC5)CC2)cc1 (configuration not stated),5690
2,O=C(CN1CCOCC1)Nc1ccccc1,4280
3,Cn1c(SCC(=O)c2cccs2)nnc1-c1ccco1,8030
4,Cc1ccc(S(=O)(=O)N2CCC(=O)N([C@H](COCc3ccccc3)C(C)C)CC2)cc1,5310
5,COc1ccc(C(=O)Nc2c(N)nc(SCC(=O)N3CCC(C)CC3)[nH]c2=O)cc1OC,4500
6,O=C(NCc1cccnc1)c1cc(C2CCCN(C(=O)CCCc3ccccc3)C2)on1 (configuration not stated),3480
7,O=C(Cc1ccc(-n2c(=O)c3sccc3n(Cc3ccc(F)cc3)c2=O)cc1)NCc1ccco1,5860
8,O=C(O)CCSc1nnc(-c2ccccc2)n1-c1ccccc1,22100 (active)
9,O=C(c1ccc2c(c1)OCO2)N1CCN(C(=O)c2ccco2)CC1,20500 (active)
10,Nc1ncnc2c1ncn2[C@@H]1O[C@H](C(=O)NCC(F)(F)F)[C@@H](O)[C@H]1O,5880
11,Cc1cccc(/C(N)=N/OC(=O)c2ccccc2Cl)c1,2520
12,CCOC(=O)N1CCC(Nc2c(NCCN3CCN(c4cccc(Cl)c4)CC3)c(=O)c2=O)CC1,4590
13,O=C(Nc1c(Br)cc2c(c1Br)Cc1ccccc1-2)C(F)(F)F,3730
14,COCCOC(=O)C1=C(C)NC(=O)CC1c1cc2c(cc1Br)OCO2 (configuration not stated),22200 (active)
15,O=C(C1CCCO1)N1CCC(c2nc3ccccc3[nH]2)CC1 (configuration not stated),9970
16,CCOC(=O)c1cnc(COc2ccccc2Cl)[nH]c1=O,5960
17,Cc1noc(C)c1COC(=O)Cn1c(C)nc2ccccc21,3460
18,C=CCNC(=O)c1ccccc1SCc1c(C)noc1C,5700
19,N#CC1=C(N)Oc2cc(N)ccc2C1c1ccccc1 (configuration not stated),4230
20,CCn1c(SCC(=O)NNC(=O)c2ccc(OC)cc2)nnc1C(C)C,6340
